These results are taken from publication PMC7862700, “An all-to-all approach to the identification of sequence-specific readers for epigenetic DNA modifications on cytosine”.

What all share (assay): DAPPL (digital affinity profiling via proximity ligation, sequencing); 10 mM Tris-HCl pH 7.5, 50 mM NaCl, 1 mM DTT, 4% glycerol, room temperature, 30 min; GST-TFs on glutathione beads, 16-mer random dsDNA library, 0.1% formaldehyde crosslink after washing; high values mean tight binding
Test [1] addresses T1, FEV (Homo sapiens, UniProt Q99581 1-238).
T1 sequence: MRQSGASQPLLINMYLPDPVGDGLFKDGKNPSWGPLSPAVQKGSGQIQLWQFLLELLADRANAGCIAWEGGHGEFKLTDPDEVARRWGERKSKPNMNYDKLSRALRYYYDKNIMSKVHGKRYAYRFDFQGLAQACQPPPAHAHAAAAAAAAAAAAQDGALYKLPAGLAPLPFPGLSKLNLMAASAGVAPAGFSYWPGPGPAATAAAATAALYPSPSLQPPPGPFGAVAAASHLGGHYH
The conditions noted are these: protein: recombinant; tags: N-terminal GST; dsDNA, one strand shown. Summed up: (§1)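 A tag-only sample was pooled with DNA-barcoded human transcription factors that had been expressed in yeast as GST fusions and captured on glutathione beads. The pools were incubated for 30 min at room temperature with 200 nmole of a random double-stranded 16-mer DNA library in Tris/NaCl/DTT/glycerol buffer, then washed, crosslinked with 0.1% formaldehyde, proximity-ligated (BsaI/T4 ligase, 1 h, 37 °C), PCR-amplified and sequenced on an Illumina NextSeq500. Binding signal is each hexamer's read frequency for a factor divided by its frequency for the tag-only sample.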

For test [2], the target named is ETV5 (Homo sapiens, UniProt P41161 1-510). Particulars: protein: recombinant; tags: N-terminal GST; dsDNA, one strand shown. Put shortly:
as §1

Test [3] has as its target HSF1 (Homo sapiens, UniProt Q00613 1-529). Particulars: protein: recombinant; tags: N-terminal GST; chain copies: 3; dsDNA, one strand shown. Put shortly:
as §1

In test [4] the target is T2, SPIC (Homo sapiens, UniProt Q8N5J4 1-248).
T2 sequence: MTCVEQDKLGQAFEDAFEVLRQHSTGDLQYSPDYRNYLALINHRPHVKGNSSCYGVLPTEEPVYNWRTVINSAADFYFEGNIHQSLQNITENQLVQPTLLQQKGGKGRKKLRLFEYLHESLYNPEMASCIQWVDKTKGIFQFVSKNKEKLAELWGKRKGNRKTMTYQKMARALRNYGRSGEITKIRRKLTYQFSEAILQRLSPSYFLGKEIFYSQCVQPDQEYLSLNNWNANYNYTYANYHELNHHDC
The conditions noted are these: protein: recombinant; tags: N-terminal GST; dsDNA, one strand shown. Put shortly: as §1

The target in test [5] is ELF4 (Homo sapiens, UniProt Q99607 1-663). The conditions noted are these: protein: recombinant; tags: N-terminal GST; dsDNA, one strand shown. Put shortly: as §1
In test [6] the target is T3, ELK4 (Homo sapiens, UniProt P28324-2 1-405).
T3 sequence: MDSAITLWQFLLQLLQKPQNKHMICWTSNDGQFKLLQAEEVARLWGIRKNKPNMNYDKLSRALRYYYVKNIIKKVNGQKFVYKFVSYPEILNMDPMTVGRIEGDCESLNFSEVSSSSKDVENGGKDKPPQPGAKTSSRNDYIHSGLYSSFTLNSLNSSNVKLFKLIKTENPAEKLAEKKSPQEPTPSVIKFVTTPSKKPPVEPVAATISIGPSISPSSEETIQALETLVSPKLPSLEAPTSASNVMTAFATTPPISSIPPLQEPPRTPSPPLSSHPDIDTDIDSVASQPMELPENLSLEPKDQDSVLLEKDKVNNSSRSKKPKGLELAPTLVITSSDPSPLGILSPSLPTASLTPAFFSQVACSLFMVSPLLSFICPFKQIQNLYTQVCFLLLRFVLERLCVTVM
The conditions noted are these: protein: recombinant; tags: N-terminal GST; dsDNA, one strand shown. Put shortly:
as §1

Test [7] deals with T4, ETV2 (Homo sapiens, UniProt O00321 1-342).
T4 sequence: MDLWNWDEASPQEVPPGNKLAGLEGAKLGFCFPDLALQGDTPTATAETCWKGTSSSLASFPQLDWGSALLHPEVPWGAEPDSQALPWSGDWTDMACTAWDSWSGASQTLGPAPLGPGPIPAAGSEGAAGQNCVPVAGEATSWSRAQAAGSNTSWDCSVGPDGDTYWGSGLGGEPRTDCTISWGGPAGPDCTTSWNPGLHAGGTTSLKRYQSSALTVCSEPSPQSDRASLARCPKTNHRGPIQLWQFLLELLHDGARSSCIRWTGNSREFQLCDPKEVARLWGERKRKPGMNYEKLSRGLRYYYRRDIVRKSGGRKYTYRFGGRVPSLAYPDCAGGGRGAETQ
The conditions noted are these: protein: recombinant; tags: N-terminal GST; dsDNA, one strand shown. Summed up:
as §1

The target of test [8] is T5, ELF3 (Homo sapiens, UniProt P78545 1-371).
T5 sequence: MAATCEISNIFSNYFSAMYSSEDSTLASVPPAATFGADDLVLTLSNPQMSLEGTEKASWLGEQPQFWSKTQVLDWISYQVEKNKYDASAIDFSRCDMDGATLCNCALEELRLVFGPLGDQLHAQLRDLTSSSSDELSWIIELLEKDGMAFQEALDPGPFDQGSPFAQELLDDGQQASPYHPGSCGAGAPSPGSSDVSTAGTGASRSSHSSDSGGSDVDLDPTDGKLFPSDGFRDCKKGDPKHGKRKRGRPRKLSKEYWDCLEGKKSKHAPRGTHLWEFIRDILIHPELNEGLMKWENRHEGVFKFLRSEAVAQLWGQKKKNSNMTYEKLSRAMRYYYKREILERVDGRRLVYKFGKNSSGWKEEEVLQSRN
The conditions noted are these: protein: recombinant; tags: N-terminal GST; dsDNA, one strand shown. Summed up:
as §1

Test [9] concerns the target CRX (Homo sapiens, UniProt O43186 1-299). Particulars: protein: recombinant; tags: N-terminal GST; dsDNA, one strand shown. Summed up: as §1
The target in test [10] is ETV1 (Homo sapiens, UniProt P50549 1-477). The conditions noted are these: protein: recombinant; tags: N-terminal GST; dsDNA, one strand shown. Summed up: as §1
Test [11] has as its target T6, ERF (Homo sapiens, UniProt P50548 1-548).
T6 sequence: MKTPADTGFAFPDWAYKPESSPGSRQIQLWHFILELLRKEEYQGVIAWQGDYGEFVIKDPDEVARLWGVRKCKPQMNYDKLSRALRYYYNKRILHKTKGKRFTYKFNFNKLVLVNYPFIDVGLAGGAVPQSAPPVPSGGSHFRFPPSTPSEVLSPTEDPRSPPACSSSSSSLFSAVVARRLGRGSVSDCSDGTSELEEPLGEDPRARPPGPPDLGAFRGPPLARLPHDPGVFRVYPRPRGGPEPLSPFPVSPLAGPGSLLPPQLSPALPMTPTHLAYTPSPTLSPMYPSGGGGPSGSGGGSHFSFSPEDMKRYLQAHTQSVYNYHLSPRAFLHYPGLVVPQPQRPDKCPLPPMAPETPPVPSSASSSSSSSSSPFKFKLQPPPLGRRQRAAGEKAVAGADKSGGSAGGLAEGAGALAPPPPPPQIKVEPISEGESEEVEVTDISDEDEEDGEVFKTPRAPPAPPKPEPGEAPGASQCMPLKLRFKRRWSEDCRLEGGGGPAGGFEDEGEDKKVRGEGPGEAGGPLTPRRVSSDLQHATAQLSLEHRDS
The conditions noted are these: protein: recombinant; tags: N-terminal GST; dsDNA, one strand shown. Summed up:
as §1

The target in test [12] is T7, ETV3L (Homo sapiens, UniProt Q6ZN32 1-361).
T7 sequence: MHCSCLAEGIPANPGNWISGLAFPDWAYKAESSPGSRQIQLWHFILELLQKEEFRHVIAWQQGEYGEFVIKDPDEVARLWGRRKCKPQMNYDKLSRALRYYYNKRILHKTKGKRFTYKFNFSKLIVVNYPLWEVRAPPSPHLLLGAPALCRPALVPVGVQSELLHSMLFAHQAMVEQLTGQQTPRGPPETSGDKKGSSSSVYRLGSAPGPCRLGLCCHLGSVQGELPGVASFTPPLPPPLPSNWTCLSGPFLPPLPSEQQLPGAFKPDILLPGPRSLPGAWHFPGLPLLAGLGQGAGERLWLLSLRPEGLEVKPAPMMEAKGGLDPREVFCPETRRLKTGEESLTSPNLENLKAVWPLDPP
Particulars: protein: recombinant; tags: N-terminal GST; dsDNA, one strand shown. Put shortly: as §1

The target of test [13] is T8, ETS2 (Homo sapiens, UniProt P15036 1-469).
T8 sequence: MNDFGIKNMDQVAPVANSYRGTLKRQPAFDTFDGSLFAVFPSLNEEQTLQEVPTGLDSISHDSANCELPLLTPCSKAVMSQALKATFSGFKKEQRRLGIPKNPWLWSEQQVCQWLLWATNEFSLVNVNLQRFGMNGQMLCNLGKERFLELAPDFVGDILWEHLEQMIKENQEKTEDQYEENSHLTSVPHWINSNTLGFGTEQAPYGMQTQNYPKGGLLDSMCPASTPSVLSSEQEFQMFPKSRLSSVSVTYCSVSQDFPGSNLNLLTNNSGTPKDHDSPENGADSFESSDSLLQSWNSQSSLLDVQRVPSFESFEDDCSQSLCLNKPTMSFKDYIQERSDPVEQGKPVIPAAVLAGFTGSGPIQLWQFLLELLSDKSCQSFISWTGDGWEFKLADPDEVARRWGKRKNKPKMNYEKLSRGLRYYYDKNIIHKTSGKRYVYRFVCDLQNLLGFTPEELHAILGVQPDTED
Particulars: protein: recombinant; tags: N-terminal GST; dsDNA, one strand shown. Summed up: as §1

Test [14] deals with T9, SPDEF (Homo sapiens, UniProt O95238 1-335).
T9 sequence: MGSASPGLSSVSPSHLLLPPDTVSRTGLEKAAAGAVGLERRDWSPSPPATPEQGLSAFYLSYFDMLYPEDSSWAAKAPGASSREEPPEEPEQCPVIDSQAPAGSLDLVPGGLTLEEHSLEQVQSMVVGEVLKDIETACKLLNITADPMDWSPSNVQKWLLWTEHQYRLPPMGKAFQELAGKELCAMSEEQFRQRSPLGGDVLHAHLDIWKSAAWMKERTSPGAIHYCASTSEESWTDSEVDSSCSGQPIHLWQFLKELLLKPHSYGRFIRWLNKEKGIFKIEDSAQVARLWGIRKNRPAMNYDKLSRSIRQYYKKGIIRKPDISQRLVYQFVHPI
Particulars: protein: recombinant; tags: N-terminal GST; dsDNA, one strand shown. Put shortly:
as §1

Test [15] addresses T10, ETV7 (Homo sapiens, UniProt Q9Y603 1-341).
T10 sequence: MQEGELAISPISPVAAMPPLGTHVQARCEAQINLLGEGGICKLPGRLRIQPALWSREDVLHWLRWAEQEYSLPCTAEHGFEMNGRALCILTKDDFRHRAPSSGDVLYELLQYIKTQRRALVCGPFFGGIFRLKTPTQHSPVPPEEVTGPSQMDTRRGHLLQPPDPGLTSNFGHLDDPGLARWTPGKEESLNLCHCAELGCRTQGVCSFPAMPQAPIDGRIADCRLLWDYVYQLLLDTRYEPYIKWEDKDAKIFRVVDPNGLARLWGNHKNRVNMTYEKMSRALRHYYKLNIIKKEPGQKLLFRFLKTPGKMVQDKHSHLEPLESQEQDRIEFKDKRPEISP
Particulars: protein: recombinant; tags: N-terminal GST; dsDNA, one strand shown. Put shortly:
as §1

Test [16] addresses T11, ELF5 (Homo sapiens, UniProt Q9UKW6-2 1-255).
T11 sequence: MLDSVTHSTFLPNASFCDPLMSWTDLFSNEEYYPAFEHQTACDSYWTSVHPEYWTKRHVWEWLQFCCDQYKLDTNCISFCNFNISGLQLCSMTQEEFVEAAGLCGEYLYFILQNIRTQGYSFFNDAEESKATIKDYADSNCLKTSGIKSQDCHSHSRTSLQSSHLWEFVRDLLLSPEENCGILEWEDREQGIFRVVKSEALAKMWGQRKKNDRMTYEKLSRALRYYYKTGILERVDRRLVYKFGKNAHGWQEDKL
Particulars: protein: recombinant; tags: N-terminal GST; dsDNA, one strand shown. Summed up:
as §1

Test [17] has as its target T12, ETV3 (Homo sapiens, UniProt P41162-2 1-143).
T12 sequence: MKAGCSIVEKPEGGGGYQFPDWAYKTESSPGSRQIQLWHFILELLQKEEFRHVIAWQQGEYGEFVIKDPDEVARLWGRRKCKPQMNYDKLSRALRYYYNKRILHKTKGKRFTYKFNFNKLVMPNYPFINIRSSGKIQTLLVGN
Particulars: protein: recombinant; tags: N-terminal GST; dsDNA, one strand shown. Put shortly: as §1

Test [18] concerns the target ETV6 (Homo sapiens, UniProt P41212 1-452). Particulars: protein: recombinant; tags: N-terminal GST; dsDNA, one strand shown. Put shortly:
as §1

Chain of CRX (O43186 whole entry): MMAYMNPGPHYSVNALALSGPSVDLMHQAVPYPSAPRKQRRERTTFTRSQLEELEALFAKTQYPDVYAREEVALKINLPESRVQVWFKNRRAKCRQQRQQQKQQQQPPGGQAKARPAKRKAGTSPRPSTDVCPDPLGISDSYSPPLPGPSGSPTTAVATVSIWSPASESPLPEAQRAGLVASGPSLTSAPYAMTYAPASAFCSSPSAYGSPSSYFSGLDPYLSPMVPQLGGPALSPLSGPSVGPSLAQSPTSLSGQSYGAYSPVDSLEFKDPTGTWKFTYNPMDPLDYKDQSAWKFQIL
Chain of ETV5 (P41161 whole entry): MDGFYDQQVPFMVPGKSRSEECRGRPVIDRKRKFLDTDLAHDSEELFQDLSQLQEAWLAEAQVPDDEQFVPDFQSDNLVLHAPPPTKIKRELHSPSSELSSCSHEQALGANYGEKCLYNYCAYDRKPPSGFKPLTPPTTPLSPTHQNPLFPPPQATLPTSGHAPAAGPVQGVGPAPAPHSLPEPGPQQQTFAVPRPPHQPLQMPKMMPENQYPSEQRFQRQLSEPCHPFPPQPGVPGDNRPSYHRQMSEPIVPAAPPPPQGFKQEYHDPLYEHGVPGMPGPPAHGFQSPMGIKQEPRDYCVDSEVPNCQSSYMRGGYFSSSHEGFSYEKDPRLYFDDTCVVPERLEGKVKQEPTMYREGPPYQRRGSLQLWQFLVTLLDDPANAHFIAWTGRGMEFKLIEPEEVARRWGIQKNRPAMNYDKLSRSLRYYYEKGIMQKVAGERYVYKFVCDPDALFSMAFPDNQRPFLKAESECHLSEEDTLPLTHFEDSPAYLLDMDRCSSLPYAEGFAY
Chain of HSF1 (Q00613 whole entry): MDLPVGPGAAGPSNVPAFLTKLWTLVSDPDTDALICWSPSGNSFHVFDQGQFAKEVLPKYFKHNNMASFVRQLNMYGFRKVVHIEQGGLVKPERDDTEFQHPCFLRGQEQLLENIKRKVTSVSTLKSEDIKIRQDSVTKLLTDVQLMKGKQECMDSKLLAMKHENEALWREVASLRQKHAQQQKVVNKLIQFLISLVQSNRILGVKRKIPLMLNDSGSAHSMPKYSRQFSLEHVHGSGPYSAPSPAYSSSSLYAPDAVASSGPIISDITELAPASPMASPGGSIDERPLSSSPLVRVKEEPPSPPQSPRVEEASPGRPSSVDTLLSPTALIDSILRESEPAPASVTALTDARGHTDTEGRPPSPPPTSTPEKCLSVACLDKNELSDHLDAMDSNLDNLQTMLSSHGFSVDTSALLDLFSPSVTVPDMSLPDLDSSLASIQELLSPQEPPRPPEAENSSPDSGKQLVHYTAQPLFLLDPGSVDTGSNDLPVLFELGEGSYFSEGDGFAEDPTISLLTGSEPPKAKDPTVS
Chain of ELF4 (Q99607 whole entry): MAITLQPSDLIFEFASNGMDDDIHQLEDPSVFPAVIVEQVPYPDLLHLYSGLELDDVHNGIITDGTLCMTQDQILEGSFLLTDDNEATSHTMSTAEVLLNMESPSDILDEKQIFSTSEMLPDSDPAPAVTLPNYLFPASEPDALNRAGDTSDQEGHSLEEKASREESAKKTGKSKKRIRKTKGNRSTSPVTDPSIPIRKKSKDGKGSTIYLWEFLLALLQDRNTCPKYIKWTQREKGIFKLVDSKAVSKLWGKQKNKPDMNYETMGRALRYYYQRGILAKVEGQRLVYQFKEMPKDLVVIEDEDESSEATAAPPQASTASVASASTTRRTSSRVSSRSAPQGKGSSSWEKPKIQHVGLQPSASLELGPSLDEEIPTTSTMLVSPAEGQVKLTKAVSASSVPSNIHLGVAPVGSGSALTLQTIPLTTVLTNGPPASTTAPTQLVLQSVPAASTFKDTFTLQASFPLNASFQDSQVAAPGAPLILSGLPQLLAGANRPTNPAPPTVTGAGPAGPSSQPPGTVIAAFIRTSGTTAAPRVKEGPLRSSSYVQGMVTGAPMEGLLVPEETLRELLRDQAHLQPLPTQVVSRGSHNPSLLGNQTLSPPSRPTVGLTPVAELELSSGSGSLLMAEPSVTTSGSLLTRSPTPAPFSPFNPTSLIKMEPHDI
Chain of ETV6 (P41212 whole entry): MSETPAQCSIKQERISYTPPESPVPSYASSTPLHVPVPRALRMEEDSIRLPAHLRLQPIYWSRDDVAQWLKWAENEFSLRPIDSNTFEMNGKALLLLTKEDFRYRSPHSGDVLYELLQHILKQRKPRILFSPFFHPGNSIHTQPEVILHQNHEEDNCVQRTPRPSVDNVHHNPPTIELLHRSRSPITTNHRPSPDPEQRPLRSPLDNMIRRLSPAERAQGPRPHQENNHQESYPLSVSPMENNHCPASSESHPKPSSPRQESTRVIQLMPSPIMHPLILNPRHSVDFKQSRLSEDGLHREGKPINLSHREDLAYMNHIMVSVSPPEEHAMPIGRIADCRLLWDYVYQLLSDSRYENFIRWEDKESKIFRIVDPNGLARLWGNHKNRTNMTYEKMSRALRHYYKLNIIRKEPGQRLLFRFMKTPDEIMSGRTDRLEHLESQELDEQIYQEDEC
Chain of ETV1 (P50549 whole entry): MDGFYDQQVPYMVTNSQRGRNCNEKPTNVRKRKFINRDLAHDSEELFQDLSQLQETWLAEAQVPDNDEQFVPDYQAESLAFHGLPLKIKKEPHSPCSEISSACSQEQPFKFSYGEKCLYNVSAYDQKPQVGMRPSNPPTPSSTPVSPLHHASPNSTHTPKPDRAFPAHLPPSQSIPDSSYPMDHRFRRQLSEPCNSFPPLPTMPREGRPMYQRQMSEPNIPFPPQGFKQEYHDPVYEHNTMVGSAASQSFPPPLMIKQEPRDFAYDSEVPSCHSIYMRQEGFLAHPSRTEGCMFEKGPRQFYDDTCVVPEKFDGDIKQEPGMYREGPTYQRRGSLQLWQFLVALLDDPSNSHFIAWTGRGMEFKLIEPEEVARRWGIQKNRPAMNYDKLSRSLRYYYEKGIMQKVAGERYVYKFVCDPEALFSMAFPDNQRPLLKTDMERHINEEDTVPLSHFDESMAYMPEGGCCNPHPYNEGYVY

Regarding TCTAAA, the binding signal in test [1] was 1.15 fold enrichment (6-mer frequency, TF over GST control); in [2], 1.15 fold enrichment (6-mer frequency, TF over GST control); in test [3], 1.46 fold enrichment (6-mer frequency, TF over GST control); in test [4], 1.46 fold enrichment (6-mer frequency, TF over GST control); in test [5] it was 1.27 fold enrichment (6-mer frequency, TF over GST control); in [6], 1.3 fold enrichment (6-mer frequency, TF over GST control). For the same sequence, the binding signal in [7] was 1.27 fold enrichment (6-mer frequency, TF over GST control); in [8], 1.14 fold enrichment (6-mer frequency, TF over GST control); in test [9] it was 1.6 fold enrichment (6-mer frequency, TF over GST control); in test [10], 1.16 fold enrichment (6-mer frequency, TF over GST control); in test [11], 1.17 fold enrichment (6-mer frequency, TF over GST control); in test [12], 1.18 fold enrichment (6-mer frequency, TF over GST control). In addition, the binding signal in test [13] is 1.21 fold enrichment (6-mer frequency, TF over GST control); in test [14], 1.21 fold enrichment (6-mer frequency, TF over GST control); in test [15] it was 1.18 fold enrichment (6-mer frequency, TF over GST control); in test [16] it was 1.16 fold enrichment (6-mer frequency, TF over GST control); in test [17] it was 1.28 fold enrichment (6-mer frequency, TF over GST control); in [18] it was 1.12 fold enrichment (6-mer frequency, TF over GST control).
